Experiment in all cases: DAPPL (digital affinity profiling via proximity ligation, sequencing); 10 mM Tris-HCl pH 7.5, 50 mM NaCl, 1 mM DTT, 4% glycerol, room temperature, 30 min; GST-TFs on glutathione beads, 16-mer random dsDNA library, 0.1% formaldehyde crosslink after washing; high values mean tight binding
Assay [1] has as its target T1, FEV (Homo sapiens, UniProt Q99581 1-238).
T1 sequence: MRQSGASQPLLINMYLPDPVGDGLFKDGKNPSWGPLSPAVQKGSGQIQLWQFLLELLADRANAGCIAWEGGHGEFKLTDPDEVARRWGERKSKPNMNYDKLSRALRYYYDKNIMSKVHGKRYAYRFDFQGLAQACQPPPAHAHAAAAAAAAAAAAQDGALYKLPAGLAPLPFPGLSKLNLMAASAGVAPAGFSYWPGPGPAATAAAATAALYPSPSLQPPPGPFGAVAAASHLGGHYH
Particulars: protein: recombinant; tags: N-terminal GST; dsDNA, one strand shown. An outline of the steps:
(§1)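 Yeast served to express human transcription factors as GST fusions, which were then captured on glutathione beads and labelled with DNA barcodes. Pooled with a tag-only sample, they were incubated with 200 nmole of a 16-mer random double-stranded DNA library for 30 min at room temperature in Tris/NaCl/DTT/glycerol buffer, washed, crosslinked with 0.1% formaldehyde, ligated by proximity, amplified by PCR and sequenced. Dividing each hexamer's read frequency for a factor by its frequency for the tag-only sample gives the binding signal.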

Assay [2] deals with ETV5 (Homo sapiens, UniProt P41161 1-510). The conditions noted are these: protein: recombinant; tags: N-terminal GST; dsDNA, one strand shown. A digest of the protocol:
as §1

In assay [3] the target is HSF1 (Homo sapiens, UniProt Q00613 1-529). The conditions noted are these: protein: recombinant; tags: N-terminal GST; chain copies: 3; dsDNA, one strand shown. An outline of the steps:
as §1

Assay [4] has as its target T2, SPIC (Homo sapiens, UniProt Q8N5J4 1-248).
T2 sequence: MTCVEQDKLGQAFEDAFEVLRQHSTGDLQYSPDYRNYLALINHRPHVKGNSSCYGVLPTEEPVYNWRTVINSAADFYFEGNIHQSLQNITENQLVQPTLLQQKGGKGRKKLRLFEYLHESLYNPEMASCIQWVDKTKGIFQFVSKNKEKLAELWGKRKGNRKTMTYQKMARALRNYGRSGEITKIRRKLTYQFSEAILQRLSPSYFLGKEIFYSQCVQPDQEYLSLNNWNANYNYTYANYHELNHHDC
Particulars: protein: recombinant; tags: N-terminal GST; dsDNA, one strand shown. A digest of the protocol:
as §1

Assay [5] addresses ELF4 (Homo sapiens, UniProt Q99607 1-663). The conditions noted are these: protein: recombinant; tags: N-terminal GST; dsDNA, one strand shown. An outline of the steps: as §1
The target in assay [6] is T3, ELK4 (Homo sapiens, UniProt P28324-2 1-405).
T3 sequence: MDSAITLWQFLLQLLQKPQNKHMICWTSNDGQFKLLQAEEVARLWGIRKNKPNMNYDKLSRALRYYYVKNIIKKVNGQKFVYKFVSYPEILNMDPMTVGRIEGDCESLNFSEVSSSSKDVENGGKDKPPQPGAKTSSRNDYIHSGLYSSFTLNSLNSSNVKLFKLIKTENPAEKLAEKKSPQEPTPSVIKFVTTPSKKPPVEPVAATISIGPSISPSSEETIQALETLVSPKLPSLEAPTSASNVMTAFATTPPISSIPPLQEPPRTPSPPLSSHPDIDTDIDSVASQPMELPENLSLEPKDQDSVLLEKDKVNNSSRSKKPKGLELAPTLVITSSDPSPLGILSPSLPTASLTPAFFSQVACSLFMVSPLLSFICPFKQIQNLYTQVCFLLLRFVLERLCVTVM
The conditions noted are these: protein: recombinant; tags: N-terminal GST; dsDNA, one strand shown. An outline of the steps:
as §1

Assay [7] concerns the target T4, ETV2 (Homo sapiens, UniProt O00321 1-342).
T4 sequence: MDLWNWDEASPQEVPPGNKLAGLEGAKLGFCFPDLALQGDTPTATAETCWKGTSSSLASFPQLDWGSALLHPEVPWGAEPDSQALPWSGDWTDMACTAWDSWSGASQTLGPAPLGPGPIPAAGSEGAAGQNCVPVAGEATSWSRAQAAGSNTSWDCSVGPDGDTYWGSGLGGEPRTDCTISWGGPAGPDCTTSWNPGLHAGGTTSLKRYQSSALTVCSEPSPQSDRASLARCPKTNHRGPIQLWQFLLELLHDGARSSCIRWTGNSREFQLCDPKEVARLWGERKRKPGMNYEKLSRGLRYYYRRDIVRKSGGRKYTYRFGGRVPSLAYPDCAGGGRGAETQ
Particulars: protein: recombinant; tags: N-terminal GST; dsDNA, one strand shown. An outline of the steps: as §1

Assay [8] has as its target T5, ELF3 (Homo sapiens, UniProt P78545 1-371).
T5 sequence: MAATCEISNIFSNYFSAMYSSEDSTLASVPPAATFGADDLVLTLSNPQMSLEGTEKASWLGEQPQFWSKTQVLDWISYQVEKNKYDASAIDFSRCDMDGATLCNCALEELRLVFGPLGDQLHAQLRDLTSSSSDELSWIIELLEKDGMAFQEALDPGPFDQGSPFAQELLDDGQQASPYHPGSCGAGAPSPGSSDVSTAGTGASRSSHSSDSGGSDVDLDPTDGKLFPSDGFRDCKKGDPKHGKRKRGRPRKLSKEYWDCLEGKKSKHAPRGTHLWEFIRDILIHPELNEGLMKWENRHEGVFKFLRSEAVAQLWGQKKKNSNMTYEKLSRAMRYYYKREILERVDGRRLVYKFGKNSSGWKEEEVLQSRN
The conditions noted are these: protein: recombinant; tags: N-terminal GST; dsDNA, one strand shown. An outline of the steps: as §1

Assay [9] has as its target CRX (Homo sapiens, UniProt O43186 1-299). Particulars: protein: recombinant; tags: N-terminal GST; dsDNA, one strand shown. An outline of the steps:
as §1

In assay [10] the target is ETV1 (Homo sapiens, UniProt P50549 1-477). Particulars: protein: recombinant; tags: N-terminal GST; dsDNA, one strand shown. An outline of the steps:
as §1

Assay [11] deals with T6, ERF (Homo sapiens, UniProt P50548 1-548).
T6 sequence: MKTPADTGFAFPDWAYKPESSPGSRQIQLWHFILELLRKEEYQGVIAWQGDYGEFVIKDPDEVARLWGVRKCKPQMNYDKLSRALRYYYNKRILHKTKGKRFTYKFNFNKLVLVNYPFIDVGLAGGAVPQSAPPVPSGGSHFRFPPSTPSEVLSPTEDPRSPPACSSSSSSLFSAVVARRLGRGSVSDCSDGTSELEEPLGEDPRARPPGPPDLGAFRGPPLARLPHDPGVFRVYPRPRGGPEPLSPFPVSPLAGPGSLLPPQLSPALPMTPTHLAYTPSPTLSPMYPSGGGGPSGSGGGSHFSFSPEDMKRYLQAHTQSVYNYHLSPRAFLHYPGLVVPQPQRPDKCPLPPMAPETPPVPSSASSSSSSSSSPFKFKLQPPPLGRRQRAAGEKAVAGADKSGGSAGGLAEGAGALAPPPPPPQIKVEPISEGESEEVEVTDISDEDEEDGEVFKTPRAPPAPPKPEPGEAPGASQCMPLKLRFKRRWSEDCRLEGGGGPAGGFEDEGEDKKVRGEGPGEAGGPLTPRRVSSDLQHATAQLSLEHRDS
Particulars: protein: recombinant; tags: N-terminal GST; dsDNA, one strand shown. A digest of the protocol: as §1

For assay [12], the target named is T7, ETV3L (Homo sapiens, UniProt Q6ZN32 1-361).
T7 sequence: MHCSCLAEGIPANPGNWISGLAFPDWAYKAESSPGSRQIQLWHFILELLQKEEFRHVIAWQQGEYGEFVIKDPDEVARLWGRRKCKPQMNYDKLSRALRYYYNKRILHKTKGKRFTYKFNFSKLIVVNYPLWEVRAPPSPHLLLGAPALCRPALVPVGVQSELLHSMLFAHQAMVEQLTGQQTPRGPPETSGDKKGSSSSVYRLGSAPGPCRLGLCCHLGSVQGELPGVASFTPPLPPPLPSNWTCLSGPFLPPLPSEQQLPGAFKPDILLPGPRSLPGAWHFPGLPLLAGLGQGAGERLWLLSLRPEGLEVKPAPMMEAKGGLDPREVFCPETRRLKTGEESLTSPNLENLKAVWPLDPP
Particulars: protein: recombinant; tags: N-terminal GST; dsDNA, one strand shown. A digest of the protocol: as §1

Assay [13] concerns the target T8, ETS2 (Homo sapiens, UniProt P15036 1-469).
T8 sequence: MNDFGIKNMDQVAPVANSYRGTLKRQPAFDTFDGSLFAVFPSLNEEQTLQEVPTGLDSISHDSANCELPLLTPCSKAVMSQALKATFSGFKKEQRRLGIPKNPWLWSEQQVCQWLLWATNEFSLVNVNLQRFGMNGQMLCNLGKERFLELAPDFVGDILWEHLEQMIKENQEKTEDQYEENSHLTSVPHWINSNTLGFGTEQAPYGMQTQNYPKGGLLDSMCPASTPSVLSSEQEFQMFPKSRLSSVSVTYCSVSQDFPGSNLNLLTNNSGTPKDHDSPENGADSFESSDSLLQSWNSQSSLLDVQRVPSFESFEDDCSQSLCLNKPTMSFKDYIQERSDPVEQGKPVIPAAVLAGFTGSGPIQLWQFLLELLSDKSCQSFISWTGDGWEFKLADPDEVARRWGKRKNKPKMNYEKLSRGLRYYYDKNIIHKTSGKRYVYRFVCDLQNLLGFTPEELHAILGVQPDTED
Particulars: protein: recombinant; tags: N-terminal GST; dsDNA, one strand shown. A digest of the protocol:
as §1

Assay [14] concerns the target T9, SPDEF (Homo sapiens, UniProt O95238 1-335).
T9 sequence: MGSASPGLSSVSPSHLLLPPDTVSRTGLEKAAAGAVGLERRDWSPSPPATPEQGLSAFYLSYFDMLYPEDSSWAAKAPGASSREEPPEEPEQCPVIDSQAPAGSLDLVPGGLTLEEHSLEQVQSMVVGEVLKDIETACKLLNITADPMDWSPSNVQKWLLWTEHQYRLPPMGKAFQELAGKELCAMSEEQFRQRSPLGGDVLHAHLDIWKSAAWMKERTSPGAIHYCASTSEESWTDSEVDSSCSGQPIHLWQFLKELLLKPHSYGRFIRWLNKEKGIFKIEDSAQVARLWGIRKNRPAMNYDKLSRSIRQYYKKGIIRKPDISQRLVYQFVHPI
Particulars: protein: recombinant; tags: N-terminal GST; dsDNA, one strand shown. An outline of the steps:
as §1

For assay [15], the target named is T10, ETV7 (Homo sapiens, UniProt Q9Y603 1-341).
T10 sequence: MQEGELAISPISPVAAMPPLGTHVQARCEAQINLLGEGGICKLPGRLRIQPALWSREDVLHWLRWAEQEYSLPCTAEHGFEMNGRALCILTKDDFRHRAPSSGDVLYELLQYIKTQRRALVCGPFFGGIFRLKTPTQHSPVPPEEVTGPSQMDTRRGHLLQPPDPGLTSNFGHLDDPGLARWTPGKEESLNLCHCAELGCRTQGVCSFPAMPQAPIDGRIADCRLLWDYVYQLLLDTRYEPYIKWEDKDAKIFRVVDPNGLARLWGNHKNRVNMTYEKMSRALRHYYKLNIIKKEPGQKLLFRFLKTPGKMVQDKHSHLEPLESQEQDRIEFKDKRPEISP
Particulars: protein: recombinant; tags: N-terminal GST; dsDNA, one strand shown. An outline of the steps: as §1

Assay [16] has as its target T11, ELF5 (Homo sapiens, UniProt Q9UKW6-2 1-255).
T11 sequence: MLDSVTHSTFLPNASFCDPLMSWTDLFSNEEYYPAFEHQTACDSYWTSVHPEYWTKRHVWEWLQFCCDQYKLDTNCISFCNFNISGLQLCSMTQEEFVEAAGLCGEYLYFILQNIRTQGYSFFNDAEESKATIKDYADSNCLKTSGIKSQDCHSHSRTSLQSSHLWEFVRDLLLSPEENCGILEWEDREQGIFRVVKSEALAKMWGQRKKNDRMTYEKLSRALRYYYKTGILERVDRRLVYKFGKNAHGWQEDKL
The conditions noted are these: protein: recombinant; tags: N-terminal GST; dsDNA, one strand shown. A digest of the protocol:
as §1

The target of assay [17] is T12, ETV3 (Homo sapiens, UniProt P41162-2 1-143).
T12 sequence: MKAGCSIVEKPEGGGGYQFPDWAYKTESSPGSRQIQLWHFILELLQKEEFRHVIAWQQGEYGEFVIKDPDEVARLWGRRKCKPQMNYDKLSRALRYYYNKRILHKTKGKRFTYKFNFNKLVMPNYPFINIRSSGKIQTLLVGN
The conditions noted are these: protein: recombinant; tags: N-terminal GST; dsDNA, one strand shown. A digest of the protocol: as §1

The target in assay [18] is ETV6 (Homo sapiens, UniProt P41212 1-452). The conditions noted are these: protein: recombinant; tags: N-terminal GST; dsDNA, one strand shown. An outline of the steps: as §1
Sequence of ETV6 (P41212 whole entry): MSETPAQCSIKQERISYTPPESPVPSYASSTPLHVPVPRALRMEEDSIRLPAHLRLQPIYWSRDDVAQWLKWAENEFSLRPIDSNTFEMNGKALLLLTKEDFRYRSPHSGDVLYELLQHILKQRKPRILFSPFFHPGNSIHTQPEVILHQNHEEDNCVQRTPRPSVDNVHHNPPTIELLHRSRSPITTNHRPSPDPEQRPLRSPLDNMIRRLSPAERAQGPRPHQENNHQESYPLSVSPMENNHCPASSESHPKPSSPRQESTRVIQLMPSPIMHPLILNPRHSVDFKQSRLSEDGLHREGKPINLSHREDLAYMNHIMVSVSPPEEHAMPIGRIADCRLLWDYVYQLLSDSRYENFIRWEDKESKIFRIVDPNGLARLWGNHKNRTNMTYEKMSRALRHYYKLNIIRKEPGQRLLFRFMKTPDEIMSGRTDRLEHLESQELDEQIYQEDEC

Sequence of ELF4 (Q99607 whole entry): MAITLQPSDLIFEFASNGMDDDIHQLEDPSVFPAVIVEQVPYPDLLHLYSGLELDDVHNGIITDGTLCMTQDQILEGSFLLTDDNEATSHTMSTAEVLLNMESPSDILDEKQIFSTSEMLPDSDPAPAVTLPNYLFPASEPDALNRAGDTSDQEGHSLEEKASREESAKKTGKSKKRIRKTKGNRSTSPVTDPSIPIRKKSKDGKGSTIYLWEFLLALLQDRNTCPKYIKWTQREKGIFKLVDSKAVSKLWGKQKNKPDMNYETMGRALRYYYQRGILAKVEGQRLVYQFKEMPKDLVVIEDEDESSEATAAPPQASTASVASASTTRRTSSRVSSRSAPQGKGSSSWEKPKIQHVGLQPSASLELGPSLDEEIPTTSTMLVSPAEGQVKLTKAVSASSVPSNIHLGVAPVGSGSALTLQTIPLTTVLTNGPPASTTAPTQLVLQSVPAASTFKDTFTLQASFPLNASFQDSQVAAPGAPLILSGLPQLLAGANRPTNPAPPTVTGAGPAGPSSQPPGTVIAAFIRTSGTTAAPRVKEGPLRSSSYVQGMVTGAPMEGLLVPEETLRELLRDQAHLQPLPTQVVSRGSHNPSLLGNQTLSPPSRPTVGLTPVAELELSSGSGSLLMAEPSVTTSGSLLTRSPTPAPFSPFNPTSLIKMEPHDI
Sequence of CRX (O43186 whole entry): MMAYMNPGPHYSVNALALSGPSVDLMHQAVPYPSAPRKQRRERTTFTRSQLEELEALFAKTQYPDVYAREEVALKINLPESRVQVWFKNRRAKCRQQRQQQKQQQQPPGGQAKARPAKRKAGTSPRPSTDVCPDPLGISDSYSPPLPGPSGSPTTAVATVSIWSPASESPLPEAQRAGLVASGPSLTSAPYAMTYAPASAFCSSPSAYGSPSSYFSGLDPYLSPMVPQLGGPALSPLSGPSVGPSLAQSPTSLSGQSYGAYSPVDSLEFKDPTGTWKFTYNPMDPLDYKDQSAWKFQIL
Sequence of HSF1 (Q00613 whole entry): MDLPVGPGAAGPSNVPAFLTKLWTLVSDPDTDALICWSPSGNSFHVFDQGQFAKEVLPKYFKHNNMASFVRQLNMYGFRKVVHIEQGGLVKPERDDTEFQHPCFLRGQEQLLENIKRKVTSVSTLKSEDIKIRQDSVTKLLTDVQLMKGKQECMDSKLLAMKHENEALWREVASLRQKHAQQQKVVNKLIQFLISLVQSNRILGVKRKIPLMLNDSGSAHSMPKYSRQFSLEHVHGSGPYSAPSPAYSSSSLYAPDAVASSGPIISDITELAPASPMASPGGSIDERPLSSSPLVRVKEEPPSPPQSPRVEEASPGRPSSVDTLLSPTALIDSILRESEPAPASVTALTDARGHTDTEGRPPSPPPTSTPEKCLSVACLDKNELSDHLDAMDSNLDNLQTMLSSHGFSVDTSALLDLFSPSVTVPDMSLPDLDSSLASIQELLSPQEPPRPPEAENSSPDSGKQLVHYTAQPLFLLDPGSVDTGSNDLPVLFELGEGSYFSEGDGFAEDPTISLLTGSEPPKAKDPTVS
Sequence of ETV5 (P41161 whole entry): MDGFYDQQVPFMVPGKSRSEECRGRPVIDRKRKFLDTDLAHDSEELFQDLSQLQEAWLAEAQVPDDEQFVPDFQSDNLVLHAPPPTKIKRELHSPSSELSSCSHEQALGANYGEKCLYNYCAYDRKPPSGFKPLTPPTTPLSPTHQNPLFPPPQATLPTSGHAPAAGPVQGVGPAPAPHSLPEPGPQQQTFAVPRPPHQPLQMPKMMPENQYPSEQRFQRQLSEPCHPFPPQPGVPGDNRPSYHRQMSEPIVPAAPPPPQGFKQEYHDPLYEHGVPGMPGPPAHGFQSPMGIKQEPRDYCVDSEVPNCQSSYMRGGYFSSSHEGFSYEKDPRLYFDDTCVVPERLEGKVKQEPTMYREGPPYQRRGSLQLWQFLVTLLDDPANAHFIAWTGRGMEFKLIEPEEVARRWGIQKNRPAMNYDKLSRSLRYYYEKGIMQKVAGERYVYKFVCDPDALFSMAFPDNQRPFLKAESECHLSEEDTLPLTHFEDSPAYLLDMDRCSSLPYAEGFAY
Sequence of ETV1 (P50549 whole entry): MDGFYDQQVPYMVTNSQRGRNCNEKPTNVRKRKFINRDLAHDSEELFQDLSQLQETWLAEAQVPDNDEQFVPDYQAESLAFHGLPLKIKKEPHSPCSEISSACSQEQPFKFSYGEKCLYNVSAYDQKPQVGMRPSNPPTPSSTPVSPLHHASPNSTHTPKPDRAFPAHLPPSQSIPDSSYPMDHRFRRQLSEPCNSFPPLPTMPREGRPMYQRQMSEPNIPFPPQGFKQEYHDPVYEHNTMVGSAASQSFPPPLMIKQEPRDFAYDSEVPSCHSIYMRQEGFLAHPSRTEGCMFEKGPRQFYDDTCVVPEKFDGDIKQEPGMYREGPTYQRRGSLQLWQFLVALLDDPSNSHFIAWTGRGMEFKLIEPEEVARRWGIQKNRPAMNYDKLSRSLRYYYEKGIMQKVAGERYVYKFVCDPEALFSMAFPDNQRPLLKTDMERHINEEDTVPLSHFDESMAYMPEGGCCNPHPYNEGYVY

Take GTTCTA: the binding signal in [1] was 1.26 fold enrichment (6-mer frequency, TF over GST control); in assay [2] it was 1.18 fold enrichment (6-mer frequency, TF over GST control); in [3], 2.94 fold enrichment (6-mer frequency, TF over GST control); in assay [4] it was 1.37 fold enrichment (6-mer frequency, TF over GST control); in assay [5], 1.31 fold enrichment (6-mer frequency, TF over GST control); in assay [6], 1.2 fold enrichment (6-mer frequency, TF over GST control). Besides, the binding signal in assay [7] was 1.17 fold enrichment (6-mer frequency, TF over GST control); in assay [8] it was 1.27 fold enrichment (6-mer frequency, TF over GST control); in [9], 1.59 fold enrichment (6-mer frequency, TF over GST control); in [10], 1.11 fold enrichment (6-mer frequency, TF over GST control); in assay [11] it was 1.27 fold enrichment (6-mer frequency, TF over GST control); in assay [12], 1.2 fold enrichment (6-mer frequency, TF over GST control). The binding signal in assay [13] is 1.25 fold enrichment (6-mer frequency, TF over GST control); in assay [14] it was 1.19 fold enrichment (6-mer frequency, TF over GST control); in assay [15], 1.2 fold enrichment (6-mer frequency, TF over GST control); in assay [16], 1.23 fold enrichment (6-mer frequency, TF over GST control); in assay [17] it was 1.19 fold enrichment (6-mer frequency, TF over GST control); in [18] it was 1.24 fold enrichment (6-mer frequency, TF over GST control).
